Screens as filed in PubChem.
A selection: hits, their analogues and other compounds. The true share with any hit is near 32%.
CYP2C19 inh: blocks human cytochrome P450 2C19. P33261. CYP2C19 Supersomes, luciferin-H EGE luminescence, 30 min. inhibition, % at 5 µM. 21% of 96,000 active. AID 778;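 active = CYP2C19 inhibition above a set limit at 5 µM in the primary screen, cut at about 50% in these data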;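 note: plate controls were negative control wells for no effect and 2.5 mM tranylcypromine positive control for full effect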
CYP2C9 inh: blocks human cytochrome P450 2C9; P11712; CYP2C9 Supersomes, luciferin-H conversion, luminescence; inhibition, % at 5 µM; 20% of 96,000 active; AID 777;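 active = blocking of liver enzyme CYP2C9 beyond about 50% at 5 µM, limit read from the data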
Target sequence (P11712 whole entry, looked up): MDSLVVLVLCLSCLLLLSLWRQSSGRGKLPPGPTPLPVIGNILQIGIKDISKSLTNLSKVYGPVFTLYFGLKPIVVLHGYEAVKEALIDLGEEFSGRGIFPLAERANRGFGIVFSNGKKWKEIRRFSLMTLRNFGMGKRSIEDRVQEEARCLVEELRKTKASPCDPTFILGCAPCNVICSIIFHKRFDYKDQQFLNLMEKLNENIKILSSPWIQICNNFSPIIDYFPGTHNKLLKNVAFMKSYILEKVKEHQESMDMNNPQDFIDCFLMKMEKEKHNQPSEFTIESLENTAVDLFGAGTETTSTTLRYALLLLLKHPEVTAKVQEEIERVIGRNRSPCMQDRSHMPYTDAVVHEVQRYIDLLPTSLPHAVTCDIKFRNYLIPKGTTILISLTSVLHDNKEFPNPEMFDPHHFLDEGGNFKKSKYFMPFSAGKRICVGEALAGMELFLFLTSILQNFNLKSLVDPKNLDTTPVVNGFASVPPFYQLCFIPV
PostGolgi ctrl: inhibits growth of the yeast control strain | efflux-deficient yeast background strain, growth absorbance A615, 16 h | inhibition, % at 10 µM | 5% of 98,000 active
PostGolgi yeast: growth inhibition of a yeast mutant, post-Golgi transport screen. post-Golgi transport phenotypic cell assay. inhibition, % at 10 µM. 0.9% of 98,000 active. AID 739;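 note: yeast cells grown in 1536-well plates; yeast grown about 18 h at 30C before absorbance read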
CYP2C9 act: CYP2C9 (human) activation; P11712; recombinant CYP2C9, luciferin-H conversion, luminescence; stronger effect = higher value; factor 1 = untreated enzyme, 0 = blocked; activation factor at 5 µM; 1.4% of 96,000 active; AID 1024;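 active = activation factor of 2 or more for CYP2C9 at a 5 µM dose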;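 note: 0 = sulfaphenazole-blocked wells and 1 = vehicle-only wells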
CYP2C19 activ: activators of human cytochrome P450 2C19 | activation factor at 5 µM | recombinant CYP2C19, luciferin-H EGE luminescence; stronger effect = higher value; 0 = fully inhibited enzyme, 1 = untreated enzyme | 96,000 tested, under 10 active | P33261;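 active = activation factor of at least 2 at 5 µM in the primary screen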;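 note: 0 = wells with 2.5 mM tranylcypromine and 1 = vehicle-only wells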
Starred values were filed as active, the others as inactive; . = not tested or not shown. Cut-off read from the data, not from the text of the source, unless noted: active = inhibition above about 30%; inactive = the rest.

SMILES	CYP2C19 inh	CYP2C9 inh	PostGolgi ctrl	PostGolgi yeast	CYP2C9 act	CYP2C19 activ
O=C(c1ccc(F)cc1)n1ccc(-c2cnc(-c3ccccc3)s2)n1	0	-15	-2	-8	1.2	1
Cc1cc2cc(CN(Cc3nnnn3C3CCCCC3)CC3CCCO3)c(=O)[nH]c2cc1C (configuration not stated)	69*	38	17	-15	0.6	0.3
O=S(=O)(NCc1cn2ccsc2n1)c1cccs1	25	23	-15	-4	0.8	0.8
O=C(Cn1nc(-c2ccccc2)c2ccccc2c1=O)NCCN1CCOCC1	-8	-4	-2	-2	1	1.1
O=C(NC1CC2CCC(C1)N2C(=O)NCc1ccccc1)C1CC1 (configuration not stated)	-10	-15	2	20	1.1	1.1
CCOC(=O)CN1CCc2c(C)nc3c(-c4ccc(OC)c(OC)c4)cnn3c21	-6	13	11	-9	0.9	1.1
COc1cc(OC)cc(-c2nc(-c3ccccc3)no2)c1	-18	-23	4	2	1.2	1.2
O=C(CSc1nc(-c2ccco2)cc(C(F)(F)F)n1)Nc1ccc(C(=O)N2CCCCC2)cc1	55*	85*	0	-5	0.1	0.4
O=S(=O)(Nc1ccc2c(c1)OCO2)c1ccc(Br)s1	78*	96*	12	2	0	0.2
CC(CNC(=O)c1cc(Cl)ccc1[N+](=O)[O-])NC(=O)c1cc(Cl)ccc1[N+](=O)[O-] (configuration not stated)	7	3	8	5	1	0.9
c1cncc(-c2nc3cc(Cc4ccc5oc(-c6cccnc6)nc5c4)ccc3o2)c1	-1	39	.	.	0.6	1
COc1ccc(NS(=O)(=O)c2ccc3oc(SC4CCOC4=O)nc3c2)cc1 (configuration not stated)	97*	100*	4	15	0	0
COc1cccc(-n2cnc3scc(-c4cccs4)c3c2=O)c1	49	79*	1	-3	0.2	0.5
Cc1ccccc1NC(=O)CSC(N)=O	16	7	1	12	0.9	0.8
CC1(NC(=O)C23CC4CC(CC(C4)C2)C3)CCS(=O)(=O)C1 (configuration not stated)	-1	-4	13	4	1	1
O=C(Nc1ccc(S(=O)(=O)N2CCN(Cc3ccccc3)CC2)cc1)c1cnccn1	29	52*	1	0	0.5	0.7
COCCn1c(N)c(C(=O)NCC2CCCO2)c2nc3ccccc3nc21 (configuration not stated)	20	21	8	3	0.8	0.8
Nc1nc(C2CC2)c(Sc2sc(N)nc2C2CC2)s1	62*	48	7	3	0.5	0.4
CCCCOC(=O)c1ccc(NC(=O)CSC2=Nc3ccccc3C3CC=NN23)cc1 (configuration not stated)	38	86*	3	8	0.1	0.6
CC(C)C(=O)Nc1cccc(NC(=O)CCN2C(=O)c3ccccc3S2(=O)=O)c1	87*	97*	10	4	0	0.1
Cc1ccccc1OCC(=O)N(Cc1ccc(N(C)C)cc1)C1CCS(=O)(=O)C1 (configuration not stated)	22	13	10	10	0.9	0.8
C=CCn1c(SCc2c(C)noc2C)nc2sc3c(c2c1=O)CCCCC3	56*	95*	10	-3	0	0.4
CSc1cccc(-n2c(C)cc(C(N)=O)c2C)c1	69*	19	10	7	0.8	0.3
CCc1ccc(NC2=NC(C(=O)NC3CCCCC3)CC(=O)N2)cc1 (configuration not stated)	-17	-24	-2	7	1.2	1.2
O=C(CCN1CCN(c2ccccc2)CC1)Nc1ccc2c(c1)OCO2	.	.	-4	-5	.	.
SMILES	CYP2C19 inh	CYP2C9 inh	PostGolgi ctrl	PostGolgi yeast	CYP2C9 act	CYP2C19 activ
CCOC(=O)COc1ccc2c(c1)C(=O)CC1(CCN(C(C)=O)CC1)O2	-7	-1	4	-16	1	1.1
O=C1Cc2ccccc2C(c2ccc(Br)cc2)N1 (configuration not stated)	100*	71*	16	-10	0.3	0
Cc1ccc(CN2C(=O)CCC2(C)C(=O)NCc2cccnc2)cc1 (configuration not stated)	24	19	-1	6	0.8	0.8
Clc1ccc2c(NNc3ccccc3Cl)ccnc2c1	25	60*	2	5	0.4	0.8
COc1ccc(CCNC(=O)c2cnn3cccnc23)cc1OC	27	-7	4	18	1.1	0.7
COc1ccc(NC(=O)c2ccccn2)cc1	26	20	1	-1	0.8	0.7
Cn1c(Cc2ccccc2)nnc1SCC(=O)N1CCOCC1	-24	-31	-5	1	1.3	1.2
CCCOC(=O)c1ccc(Oc2c(-c3ccc(OC)cc3O)n[nH]c2C)cc1	46	83*	5	-7	0.2	0.5
CCn1cc(C(=O)NCC2CCCO2)c(=O)c2cc(S(=O)(=O)N(C)C3CCCCC3)ccc21 (configuration not stated)	22	61*	3	-2	0.4	0.8
COC(=O)c1cc(NC(=O)CSc2nncn2C)cc(C(=O)OC)c1	22	27	17	-7	0.7	0.8
c1cc2c3c(cccc3c1)NC1(CCCCCC1)N2	87*	62*	-5	3	0.4	0.1
Nc1nc(-c2ccc3ccccc3c2)c(C2(O)C(=O)Nc3c(Br)cc(F)cc32)s1 (configuration not stated)	92*	-12	12	-2	1.1	0.1
CCCCCCCCCCS(=O)(=O)N/N=C/c1ccc([N+](=O)[O-])cc1	29	36	5	-2	0.6	0.7
O=c1[nH]cnc2c1N1CCC2CC1	1	15	5	-4	0.8	1
CCN(CC)S(=O)(=O)c1ccc(OC)c(NS(=O)(=O)c2ccc(F)cc2)c1	39	15	6	-1	0.9	0.6
CCn1c(SCC(=O)c2ccc(Cl)cc2)nnc1-c1ccoc1C	66*	26	6	4	0.7	0.3
C1=C(c2ccccc2)CCN(c2nc3ccccc3n3cnnc23)C1	34	34	10	5	0.7	0.7
COc1cc(OC)cc(C(=O)NC2CC3CCC(C2)N3Cc2ccco2)c1 (configuration not stated)	0	1	1	4	1	1
CCc1cccc(OCCCN2C(=O)NC(C)(C)C2=O)c1	92*	60*	-1	5	0.4	0.1
CCOC(=O)c1c(C)[nH]c(C)c1C(=O)COC(=O)[C@@H](NC(=O)c1ccccc1OCC)C(C)C	100*	98*	0	1	0	0
C/C(=C\C(=O)c1ccc(Br)cc1)NCc1ccc2c(c1)OCO2	9	7	20	7	0.9	0.9
CCCc1oc(C(=O)O)cc1CN1CCOCC1	28	-69	-1	-12	1.7	0.7
Cc1[nH]nc2ncc(C(=O)c3ccccc3O)cc12	25	34	15	-7	0.7	0.7
